Paper PMC5540273 (PLoS ONE, 2017)
Read-outs that look alike come from different tables or passages of the source.

Legend:
[1] = system: T1, YANK1; settings: concentration: 1 μM, replicates: in singlicate; n = 1
T1 construct: gene STK32A

[2] = system: T2, YANK2; settings: concentration: 1 μM, replicates: in singlicate; n = 1
T2 construct: gene STK32B

[3] = system: T3, YANK3; settings: concentration: 1 μM, replicates: in singlicate; n = 1
T3 construct: gene STK32C

[4] = system: T4, YES; settings: concentration: 1 μM, replicates: in singlicate; n = 1
T4 construct: gene YES1

[5] = system: T5, YSK1; settings: concentration: 1 μM, replicates: in singlicate; n = 1
T5 construct: gene STK25

[6] = system: T6, YSK4; settings: concentration: 1 μM, replicates: in singlicate; n = 1
T6 construct: gene MAP3K19

[7] = system: ZAK; settings: concentration: 1 μM, replicates: in singlicate; n = 1
[8] = system: ZAP70; settings: concentration: 1 μM, replicates: in singlicate; n = 1
[9] = system: T7, p38-alpha; settings: n = 1
T7 construct: gene MAPK14

[10] = system: T8, p38-beta; settings: concentration: 1 μM, replicates: in singlicate; n = 1
T8 construct: gene MAPK11

[11] = concentration: 1 μM, replicates: in singlicate
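Further: KINOMEscan kinase panel screen.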

## O=C(Nc1n[nH]c2cc(-c3ccccc3F)ccc12)C1CC1 [SB-733371]
[1]
  %Inh: 0%
[2]
  %Inh: 0%
[3]
  %Inh: 0%
[4]
  %Inh: 0%
[5]
  %Inh: 0%
[6]
  %Inh: 87%
[7]
  %Inh: 0%
[8]
  %Inh: 0%
[9]; [11]
  %Inh: 4%
[10]
  %Inh: 9%

## Nc1n[nH]c2ncc(-c3ccccc3)cc12 [SB-517081]
[1]
  %Inh: 9%
[2]
  %Inh: 0%
[3]
  %Inh: 23%
[4]
  %Inh: 20%
[5]
  %Inh: 8%
[6]
  %Inh: 52%
[7]
  %Inh: 25%
[8]
  %Inh: 0%
[9]; [11]
  %Inh: 13%
[10]
  %Inh: 0%

## CCc1nc(-c2cccc(C)c2)c(-c2ccncc2)s1
[1]
  %Inh: 36%
[2]
  %Inh: 16%
[3]
  %Inh: 0%
[4]
  %Inh: 7%
[5]
  %Inh: 0%
[6]
  %Inh: 8%
[7]
  %Inh: 0%
[8]
  %Inh: 0%
[9]; [11]
  %Inh: 72%
[10]
  %Inh: 52%

## Cc1nnc(-c2ccc3ncn(-c4ccc(S(C)=O)cc4)c3c2)o1 (stereo not shown)
[1]
  %Inh: 0%
[2]
  %Inh: 0%
[3]
  %Inh: 4%
[4]
  %Inh: 7%
[5]
  %Inh: 0%
[6]
  %Inh: 21%
[7]
  %Inh: 12%
[8]
  %Inh: 0%
[9]; [11]
  %Inh: 0%
[10]
  %Inh: 13%

## OCCCNc1nccc(-c2c(-c3cccc(C(F)(F)F)c3)nn3cc(C(F)(F)F)ccc23)n1 [GW630813]
[1]
  %Inh: 0%
[2]
  %Inh: 0%
[3]
  %Inh: 0%
[4]
  %Inh: 0%
[5]
  %Inh: 1%
[6]
  %Inh: 2%
[7]
  %Inh: 0%
[8]
  %Inh: 0%
[9]; [11]
  %Inh: 99.4%
[10]
  %Inh: 30%

## CCC(=O)c1c(-c2ccccc2)c2cc(Cl)ccc2c(=O)n1Cc1cc(S(C)(=O)=O)n(CC(F)F)n1
[1]
  %Inh: 0%
[2]
  %Inh: 8%
[3]
  %Inh: 0%
[4]
  %Inh: 0%
[5]
  %Inh: 0%
[6]
  %Inh: 0%
[7]
  %Inh: 0%
[8]
  %Inh: 11%
[9]; [11]
  %Inh: 10%
[10]
  %Inh: 2%

## COC(=O)c1c(-c2ccccc2)c2cc(Br)ccc2c(=O)n1Cc1ccc(NC(=O)CCC(=O)O)cc1
[1]
  %Inh: 0%
[2]
  %Inh: 21%
[3]
  %Inh: 0%
[4]
  %Inh: 0%
[5]
  %Inh: 0%
[6]
  %Inh: 12%
[7]
  %Inh: 36%
[8]
  %Inh: 0%
[9]; [11]
  %Inh: 5%
[10]
  %Inh: 5%

## O=C(NCc1cccs1)c1cc(C(=O)c2c(Cl)cccc2Cl)c[nH]1 [GW823670]
[1]
  %Inh: 0%
[2]
  %Inh: 0%
[3]
  %Inh: 0%
[4]
  %Inh: 0%
[5]
  %Inh: 11%
[6]
  %Inh: 0%
[7]
  %Inh: 0%
[8]
  %Inh: 0%
[9]; 1 µM
  %Inh: 23%
[10]
  %Inh: 9%

## COc1cc2nccc(Nc3ccc(OCc4ccc(NC(C)=O)cc4)cc3)c2cc1OC.Cl [GW440135]
[1]
  %Inh: 0%
[2]
  %Inh: 4%
[3]
  %Inh: 0%
[4]
  %Inh: 11%
[5]
  %Inh: 0%
[6]
  %Inh: 0%
[7]
  %Inh: 10%
[8]
  %Inh: 16%
[9]; [11]
  %Inh: 18%
[10]
  %Inh: 0%

## Cc1nnc(-c2ccc(C)c(-c3ccc(C(=O)O)cc3)c2)o1 [GW608005]
[1]
  %Inh: 0%
[2]
  %Inh: 0%
[3]
  %Inh: 9%
[4]
  %Inh: 0%
[5]
  %Inh: 0%
[6]
  %Inh: 15%
[7]
  %Inh: 0%
[8]
  %Inh: 0%
[9]; [11]
  %Inh: 0%
[10]
  %Inh: 0%

## Nc1ncnc2c1ncn2-c1ccc(Cl)cc1 [AH2635]
[1]
  %Inh: 0%
[2]
  %Inh: 0%
[3]
  %Inh: 0%
[4]
  %Inh: 0%
[5]
  %Inh: 0%
[6]
  %Inh: 27%
[7]
  %Inh: 0%
[8]
  %Inh: 0%
[9]; [11]
  %Inh: 32%
[10]
  %Inh: 0%

## FC(F)(F)c1ccc(-c2ncn(CCCN3CCOCC3)c2-c2ccncc2)cc1 [SB-217780]
[1]
  %Inh: 17%
[2]
  %Inh: 1%
[3]
  %Inh: 7%
[4]
  %Inh: 3%
[5]
  %Inh: 0%
[6]
  %Inh: 10%
[7]
  %Inh: 17%
[8]
  %Inh: 12%
[9]; [11]
  %Inh: 25%
[10]
  %Inh: 5%

## Cc1nc(N(C)[C@H]2CN(C(=O)CC#N)CC[C@H]2C)c2cc[nH]c2n1
[1]
  %Inh: 0%
[2]
  %Inh: 0%
[3]
  %Inh: 6%
[4]
  %Inh: 18%
[5]
  %Inh: 0%
[6]
  %Inh: 0%
[7]
  %Inh: 0%
[8]
  %Inh: 0%
[9]; [11]
  %Inh: 0%
[10]
  %Inh: 1%

## O=C(NCCNc1ccnc(Nc2ccc(F)cc2)n1)Nc1ccc2c(c1)OCO2 [GSK1379882]
[1]
  %Inh: 0%
[2]
  %Inh: 1%
[3]
  %Inh: 0%
[4]
  %Inh: 0%
[5]
  %Inh: 17%
[6]
  %Inh: 9%
[7]
  %Inh: 100%
[8]
  %Inh: 0%
[9]; [11]
  %Inh: 19%
[10]
  %Inh: 0%

## O=C(Nc1n[nH]c2nc(-c3ccccc3)c(Br)cc12)C1CC1 [SB-708998]
[1]
  %Inh: 7%
[2]
  %Inh: 10%
[3]
  %Inh: 11%
[4]
  %Inh: 12%
[5]
  %Inh: 0%
[6]
  %Inh: 95.3%
[7]
  %Inh: 9%
[8]
  %Inh: 5%
[9]; [11]
  %Inh: 7%
[10]
  %Inh: 41%

## COc1cccc(C2=C(N(C)c3ccccc3)C(=O)NC2=O)c1 [SB-334865]
[1]
  %Inh: 0%
[2]
  %Inh: 0%
[3]
  %Inh: 2%
[4]
  %Inh: 21%
[5]
  %Inh: 8%
[6]
  %Inh: 37%
[7]
  %Inh: 20%
[8]
  %Inh: 0%
[9]; [11]
  %Inh: 14%
[10]
  %Inh: 0%
